Shown is part of a subset that was picked to be rich in hits.
PKM2 inhibitor: qHTS Assay for Inhibitors of Human Muscle isoform 2 Pyruvate Kinase; Potency, µM (series often up to 57.5 µM), without a hit: at the top dose activity change, negative = inhibition, usual class: inhibitors; Pyruvate kinase PKM (Homo sapiens), P14618; purified PKM2, ATP generation, Kinase-Glo luminescence; 0.058% of 260,000 active; further: potency means the concentration at half of the fitted maximal effect; nearly all actives have a fitted effect of over 60% in size
Target sequence (P14618 whole entry, looked up, canonical isoform): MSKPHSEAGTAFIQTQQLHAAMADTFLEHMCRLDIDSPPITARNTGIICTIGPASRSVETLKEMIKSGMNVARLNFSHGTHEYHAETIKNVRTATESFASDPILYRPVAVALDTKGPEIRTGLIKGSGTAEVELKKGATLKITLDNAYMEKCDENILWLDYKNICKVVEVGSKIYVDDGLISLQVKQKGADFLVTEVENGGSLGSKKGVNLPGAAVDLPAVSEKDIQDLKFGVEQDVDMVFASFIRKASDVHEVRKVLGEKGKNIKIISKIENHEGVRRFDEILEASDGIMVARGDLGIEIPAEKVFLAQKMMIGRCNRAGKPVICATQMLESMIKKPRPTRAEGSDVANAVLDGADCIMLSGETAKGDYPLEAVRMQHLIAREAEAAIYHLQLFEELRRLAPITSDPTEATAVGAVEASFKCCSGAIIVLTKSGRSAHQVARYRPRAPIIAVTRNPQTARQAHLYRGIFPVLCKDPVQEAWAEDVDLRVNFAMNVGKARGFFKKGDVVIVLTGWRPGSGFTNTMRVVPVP
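Coupled luciferase luminescence (Kinase-Glo) detects ATP generated from 0.1 mM ADP and 0.5 mM PEP in imidazole buffer pH 7.2 with KCl, MgCl2; 1 h at room temperature. Enzyme at intermediate activity; normalized to uninhibited and no-enzyme controls.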
PKM2 inh CRC: Confirmation Concentration-Response Assay for Inhibitors of Human Muscle isoform 2 Pyruvate Kinase. 50% of 55 active. Potency, µM (titrated, usually from 57.5 µM), inactives show at the highest dose activity change, negative = inhibition, actives largely listed as inhibitors. shares compounds with PKM2 inhibitor. purified hPK-M2, Kinase-Glo ATP luminescence, 1 h. AID 2263, 2010
PKM2 FLuc cs: Secondary assay for Inhibitors of Human Pyruvate Kinase M2 isoform: FLuc Counterscreen | shares compounds with PKM2 inhibitor | Kinase-Glo firefly luciferase, luminescence, 8 min | Potency, µM (highest dose often 57.5 µM), for inactives: at the top dose activity, negative = inhibition, actives largely listed as inhibitors | 30% of 55 active | AID 2265, 2010
PKM2 inh LDH: Secondary assay for Inhibitors of Human Pyruvate Kinase M2 isoform. AID 2267, 2010. 55 tested, under 10 active. shares compounds with PKM2 inhibitor. purified hPK-M2, LDH-coupled NADH fluorescence kinetic. Potency, µM (titrated, usually from 57.5 µM), inactives show at the top dose activity change, negative = inhibition, hits mostly inhibitors
* marks the source's active call; other numbers are inactive results; ? = inconclusive; / = no result shown. The call rests on the fitted dose curve; in most records, active means well fitted curve in the direction sought with a large enough effect; inconclusive means small, poorly fitted or top-dose-only effect, or another doubt; inactive means no such curve, though single readings can be large; an effect the other way counts as inactive or inconclusive.

SMILES | PKM2 inhibitor | others
O=C(COC(=O)C1=Cc2ccccc2OC1)NC1CCCC1 | 0%
O=C(C1CC1)N1CCN(S(=O)(=O)c2ccc3c(c2)OCCO3)CC1 | 33%
Cc1oc(=O)c(NC(=O)c2cccc(Cl)c2)cc1C(=O)c1ccccc1 | 83%
Cc1ccc(C(=O)/C=C/C(=O)c2ccc(C)cc2)cc1 | 54%
Cc1[nH]n(-c2ccccc2)c(=S)c1C=Nc1ccc([N+](=O)[O-])cc1 | 11µM*
CCCCCOP(=O)(OCCCCC)C1(NS(=O)(=O)c2ccccc2)C=CC(=O)c2ccccc21 (stereo not drawn) | 44%
CCN(Cc1ccncc1)Cc1c(O)ccc2cc(Br)ccc12 | 36%
COc1ccc(NC(=O)c2cc(S(=O)(=O)N3CCCCC3)c[nH]2)c(OC)c1 | 2%
CNCc1nc2ccccc2[nH]1 | 59%
O=C(O)c1cccc(CN2C(=O)SC(Nc3cccc4ccccc34)C2=O)c1 (stereo not drawn) | 50%
COc1cc(/C=C/C(=O)CC(=O)/C=C/c2ccc(O)c(OC)c2)ccc1O | 30%
Cc1cccc(NC(=O)c2cc([N+](=O)[O-])ccc2NCC2CCCO2)n1 (stereo not drawn) | 47%
CCN1/C(=C/c2ccc3cc(C)ccc3[n+]2CC)Sc2ccccc21 | 4.5µM*
COc1ccc(-c2nc3ccccn3c2Nc2ccccc2C)cc1 | / | PKM2 inh CRC=?;PKM2 FLuc cs=0%;PKM2 inh LDH=-28%
O=C(Nc1nc2ccccc2[nH]1)c1ccccc1F | 8.9µM* | PKM2 inh CRC=5.2µM*;PKM2 FLuc cs=4.1µM*;PKM2 inh LDH=-7%
N#Cc1ccccc1Cn1cc(/C=C/[N+](=O)[O-])c2ccccc21 | 39%
CCOc1ccc(OCC(=O)Nc2nccs2)cc1 | 10µM* | PKM2 inh CRC=10µM*;PKM2 FLuc cs=?;PKM2 inh LDH=-2%
CCN1/C(=C/c2ccc3ccccc3[n+]2CC)C=Cc2ccccc21 | 14µM*
CC1CCN(CC(=O)Nc2ccc(S(=O)(=O)NC3CC3)cc2)CC1 | 36%
CC1=NN(c2nc3ccccc3[nH]2)C(=O)/C1=C/N(C)C | 6.3µM* | PKM2 inh CRC=2.3µM*;PKM2 FLuc cs=6.5µM*;PKM2 inh LDH=-6%
Cc1cc(C)c2cc(CN(CCN(C)C)C(=O)Nc3ccccc3Cl)c(=O)[nH]c2c1 | 74%
COc1cccc(-n2cn[nH]c2=S)c1 | 14µM*
O=C(O)c1ccc(NC(=S)NC(=O)c2ccc(-c3ccccc3)cc2)cc1 | 49%
O=C1CN(S(=O)(=O)c2ccccc2)CCN1S(=O)(=O)c1ccccc1 | 66%
Nc1ccc2nc(Cc3ccccc3)[nH]c2c1 | 80%
SMILES | PKM2 inhibitor | others
CCOc1ccc(NC(=O)Nc2ccccc2C(N)=O)cc1 | 4µM* | PKM2 inh CRC=9.2µM*;PKM2 FLuc cs=6.5µM*;PKM2 inh LDH=-2%
Cc1ccc(/C=C2/NC(=O)N(c3ccccc3)C2=O)o1 | 56%
CC1CCCCN1C(=O)CCS(=O)(=O)c1cc2c(cc1Cl)NC(=O)CO2 (stereo not drawn) | 52%
Cc1ccc(CNC(=O)C2(CC(C)C)C=CCN2C(=O)c2ccccc2)o1 (stereo not drawn) | 44%
O=C(CCCc1cccs1)N1CCN(S(=O)(=O)c2ccccc2Br)CC1 | 82%
COc1ccc(OC)c(C2NC(=O)c3sc(=S)n(-c4ccccc4)c3N2)c1 (stereo not drawn) | 40%
COc1ccc(C(=O)NC23CC4CC(CC(C4)C2)C3)cc1OC | -20%
COCCOc1ccc(C(F)(F)F)cc1Nc1nc2ccccc2o1 | 43%
O=C(CC(C(=O)NCc1ccccc1)c1nc2ccccc2c(=O)[nH]1)NCc1ccccc1 (stereo not drawn) | 44%
Cc1ccc2nc(-c3cccs3)c(Nc3ccccc3)n2c1 | / | PKM2 inh CRC=3%;PKM2 FLuc cs=-4%;PKM2 inh LDH=-7%
Cc1ccc(CNC(=O)Cn2ccc3cc(S(=O)(=O)N4CCCC4)ccc32)o1 | 75%
Cc1ccc(C(=O)CCC(=O)N2CCN(C(=O)c3ccco3)CC2)cc1 | 61%
COc1ccc2[nH]c(=O)c(-c3noc(-c4ccccc4)n3)cc2c1 | 109%
O=c1[nH]c(Cn2nnc(-c3ccccc3)n2)nc2scc(-c3ccccc3)c12 | 107%
O=C(NNC(=O)c1cc2cc(Br)ccc2oc1=O)c1ccc(O)cc1O | 54%
O=CN/C=C/c1cc(O)ccc1O | 10µM*
O=C(COC(=O)C1CCN(/C=C/C(=O)C(F)(F)F)CC1)Nc1ccccc1 | 7%
C(=N\n1cnnc1)/c1ccccn1 | -9%
O=S(=O)(c1ccccc1)N1CC=C(c2ccccc2)CC1 | 32%
O=C(NC(=O)c1ccccc1)Nc1ccccn1 | 5µM* | PKM2 inh CRC=12µM*;PKM2 FLuc cs=5.2µM*;PKM2 inh LDH=-2%
O=c1oc2cc(S(=O)(=O)NCCCO)ccc2c2ccc(S(=O)(=O)NCCCO)cc12 | 86%
O=[N+]([O-])c1ccc(OCC(O)CNCCNc2nccc(C(F)(F)F)n2)cc1 (stereo not drawn) | -2%
Cn1c(=O)n(C)c2cc(NS(=O)(=O)c3cccs3)ccc21 | 36%
CC(C)C(NC(=O)c1ccc(C(C)(C)C)cc1)C(=O)Nc1cccc(S(N)(=O)=O)c1 (stereo not drawn) | 106%
c1c2c(cc3sc(N4CCOCC4)nc13)OCCO2 | 14µM*
SMILES | PKM2 inhibitor | others
CC(=O)Oc1ccc(C(=O)Nc2cccc(C(=O)c3cccc(NC(=O)c4ccc(OC(C)=O)cc4)c3)c2)cc1 | 32%
Cc1ccc2nc(SC(C)C(=O)NCc3ccc4c(c3)OCO4)[nH]c2c1 (stereo not drawn) | 44%
COC(=O)c1ccc(COc2ccc(/C=N/O)cc2OC)o1 | 54%
CCOC(=O)c1c(NC(=O)CSc2nc3cc(Cl)ccc3c(=O)n2Cc2ccco2)sc(C(=O)N(C)C)c1C | 46%
COc1ccc(-c2csc(NC(=O)CSc3nc(C)nc4sc(C(=O)O)c(C)c34)n2)cc1 | 45%
CCC(CC)c1nnc(NC(=O)c2cccnc2SC)s1 | 34%
CCOC(=O)C(NC=O)(NC(C)(C)C)C(=O)OCC | 8%
Cc1c(C(=O)N2CCOCC2)c(S(=O)(=O)Nc2ccc(OC(F)(F)F)cc2)c(C)n1C | -2%
COc1ccc(NC(=O)COC(=O)CCc2cc(OC)c(OC)c(OC)c2)c([N+](=O)[O-])c1 | 37%
Cc1cc(-c2csc(NC(=O)c3ccc(=O)[nH]c3)n2)c(C)n1Cc1ccco1 | 65%
COc1ccccc1N1CCN(S(=O)(=O)c2cnc[nH]2)CC1 | -6%
O=C(c1cccc([N+](=O)[O-])c1)c1ccc2c(c1)C(=O)N(c1c[nH]c(=O)[nH]c1=O)C2=O | -5%
CS(=O)(=O)c1ccc(C(=O)NCCN2C(=O)S/C(=C\c3cccnc3)C2=O)cc1[N+](=O)[O-] | 57%
COc1cc(/C=N/NC(=O)C2c3ccccc3Oc3ccccc32)ccc1O | 66%
O=c1[nH]c(C(F)(F)F)nc2ccccc12 | -23%
COc1ccc(-c2nc3oc4cc(OC)ccc4c(=O)c3c(=O)n2Cc2ccco2)cc1 | 33%

Source: PubChem BioAssay (National Center for Advancing Translational Sciences (NCATS))
